# E coli growth-1: E. coli V3065 growth inhibition, primary screen, counter-screen for AddAB inhibitor project, absorbance, OD600; 0.27% of 330,000 active; 18 h; inhibition, % at 11.9 µM;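 active = inhibition above the campaign's mean inhibition across all tested compounds plus 3 SD, cut at about 9.9% in these data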;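 also: uninfected addAB+ strain grown without phage in ampicillin broth; 0% = DMSO wells and 100% = ciprofloxacin 0.95 µg/ml wells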
# Tat export inh: E. coli Tat export inhibitors, primary screen, MC4100, TorA-mCherry reporter, fluorescence, single point | inhibition, % at 10 µM | 0.036% of 340,000 active;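 active = mean replicate inhibition at least 50% and at least half of replicates individually reaching 50%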;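 also: exported cargo escapes ClpAP degradation while cytoplasmic cargo is degraded and loses fluorescence; 0% = median of neutral control wells and 100% = median of NaSCN control wells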
# AddAB inh: growth inhibition of E. coli expressing H. pylori AddAB, primary screen, AddAB inhibitor project, absorbance; inhibition, % at 11.9 µM; 0.29% of 330,000 active; in the data active = inhibition above about 12%;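 also: 0% = vehicle wells of infected cells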
# phage Ecoli inh: growth loss of phage-infected E. coli, primary screen, RecBCD inhibitor project, absorbance, with phage, HTS. inhibition, % at 11.9 µM. 0.26% of 360,000 active; in the data active = inhibition above about 11%
# E coli growth-2: E. coli growth inhibition, primary screen, OD600 | Escherichia coli growth, 23 h; hits give low values | OD600 absorbance (concentration not given with the values) | 0.21% of 330,000 active;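 active = OD600 absorbance below the run mean of sample wells minus 3.6 SD, in any replicate, cut at about 0.56 in these data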
# RecBCD conf: growth loss of phage-infected RecBCD+ E. coli, confirmation, RecBCD inhibitor project, absorbance, E. coli V66, T4 gene 2 phage | E. coli V66 + T4 2- phage, growth OD | 45% of 890 active | inhibition, % at 11.9 µM | shares compounds with phage Ecoli inh;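 active = mean inhibition over triplicates exceeding the hit threshold derived in the original primary screen, cut at about 11% in these data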
# Ecoli viability: E. coli viability inhibition, counter-screen for RecBCD inhibitor project, absorbance, high throughput | 29% of 890 active | AID 651983, 2013 | shares compounds with phage Ecoli inh | inhibition, % at 11.9 µM | absorbance (OD) growth; in the data active = inhibition above about 20%;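 also: E. coli strain V66 grown with compound alone and no phage infection; 0% = bacteria with DMSO vehicle only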
# AddAB phage OD: growth loss of phage-infected AddAB-carrying E. coli, confirmation, counter-screen for RecBCD inhibitor project, absorbance, E. coli V3065, T4 phage; shares compounds with phage Ecoli inh; E. coli expressing H. pylori AddAB + T4 phage, OD growth; gene 2 mutant T4, recBCD-deleted host; inhibition, % at 11.9 µM; 45% of 890 active; AID 651984, 2013;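 active = mean inhibition above the solvent-only control wells' mean plus 3 SD, cut at about 22% in these data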;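 also: higher means less bacterial growth from phage killing when AddAB is blocked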
# * hit, by the source's call; ? = inconclusive; . = no result given. Only some compounds are listed: those with a hit (about 0.5% of all), similar ones and a draw of the others.
SMILES,E coli growth-1,Tat export inh,AddAB inh,phage Ecoli inh,E coli growth-2,RecBCD conf,Ecoli viability,AddAB phage OD
COC(=O)c1sc2ccccc2c1C(=O)OC,.,-8,.,2,0.67,.,.,.
O=C(Nc1ccc2[nH]ncc2c1)c1ccc(F)cc1,0,-2,4,12*,0.7,-1,-2,-2
Nc1c(Cl)ncnc1N/N=C/c1ccccn1,-2,.,2,30*,.,38*,49*,37*
COc1cccc(C(Nc2ccccc2)c2ccc3ccc(C)nc3c2O)c1 (stereo unspecified),.,.,.,12*,.,5,7,5
CC(=NNc1nc2ccccc2o1)c1cc2ccccc2cn1,.,7,.,12*,.,11,12,18
CCC(=O)NC(c1ccco1)c1cc(Br)c2cccnc2c1O (stereo unspecified),.,.,.,20*,.,6,10,18
Cc1cc(C(=O)NN=Cc2ccc(OCc3ccccc3)cc2)c(C)o1,.,.,.,.,0.68,.,.,.
C[C@@H]1C2CC(CC2=NNC(=O)c2ccncc2)C1(C)C (stereo partly specified),.,.,.,.,0.72,.,.,.
Cc1cc(Nc2ccccc2Cl)c2ccccc2n1,2,-5,1,15*,0.63,0,-1,9
Cc1nnc(SCC2=C(C(=O)O)N3C(=O)[C@@H](NC(=O)Cn4cnnn4)[C@H]3SC2)s1,1,-6,-1,94*,0.045*,102*,104*,3
Cc1ccc(/C=C/C(=O)c2cc(Br)ccc2OC(=O)c2ccco2)cc1,2,21,1,2,0.72,.,.,.
Cc1ccc(NC(=O)CCCSc2nc3ccccc3[nH]2)cc1,14*,-28,10,12*,0.63,8,11,8
CCS(=O)(=O)NCCc1csc(-c2cccnc2)n1,1,0,-3,97*,0.7,-3,-3,3
Cc1ccnc2c1ccc1cccnc12,.,2,.,14*,0.37*,13*,17,17
Cc1[nH]c2ccccc2c1C=NNC(=O)CNC(=O)c1ccc2c(c1)OCCO2,.,.,.,.,0.66,.,.,.
CC(=O)N1N=C(c2cccc(NS(C)(=O)=O)c2)CC1c1cccs1 (stereo unspecified),-2,-6,0,3,0.68,.,.,.
O=S(=O)(C=Cc1ccccc1)Nc1ccc(N2CCOCC2)cc1,.,.,.,.,0.73,.,.,.
COc1ccc(Cc2noc(CN(C)CC3(N4CCOCC4)CCCCC3)n2)cc1OC,5,2,2,94*,0.68,0,0,2
CC(=O)NNC(=S)NC(=O)c1ccc(C)cc1,-6,3,-4,0,0.72,.,.,.
O=S(=O)(Nc1cc(Sc2ncn[nH]2)c(O)c2ccccc12)c1ccccc1,.,-5,.,11*,0.61,2,1,0
Cc1ccc(C(=O)CC(=O)COc2ccc(Cl)cc2C)cc1,-4,0,-4,12*,0.64,7,9,5
CCOc1ccc2c(c1)S/C(=C\c1cccs1)C(=O)N2,0,-7,1,54*,0.69,0,1,5
O=c1c(O)c(-c2ccccc2)oc2ccccc12,.,0,.,10,.,.,.,.
CC(Sc1nnc(-c2cccs2)n1-c1ccccc1)C(=O)NCc1ccco1 (stereo unspecified),-3,-1,1,0,0.71,.,.,.
CCc1ccc(/C=C/C(=O)c2cc(Br)ccc(=O)c2O)cc1,3,-5,3,14*,0.69,10,12,-1
SMILES,E coli growth-1,Tat export inh,AddAB inh,phage Ecoli inh,E coli growth-2,RecBCD conf,Ecoli viability,AddAB phage OD
OC(CN1CCN(c2ccccn2)CC1)Cn1c2ccccc2c2ccccc21 (stereo unspecified),0,6,5,12*,0.61,-4,-4,-4
O=C(Cn1cc(C(F)(F)F)ccc1=O)NN=Cc1ccccc1O,.,.,.,.,0.7,.,.,.
CC(=NNC(=S)Nc1ccccc1)c1ccccn1,.,.,.,16*,.,7,9,7
CC(C)(C)c1nnc(N/N=C/c2cc(Br)ccc2O)n(N)c1=O,3,-20,12,12*,.,6,10,28*
Nc1nc(F)nc2c1ncn2[C@@H]1O[C@H](CO)[C@@H](O)[C@@H]1O,3,-9,8,75*,.,78*,79*,78*
O=C(O)CCCCCn1c(SCC(=O)c2ccc(O)c(O)c2)nc2ccsc2c1=O,-2,-19,1,-2,0.67,.,.,.
Cc1ccc2c(Cl)cc(Cl)c(O)c2n1,.,?,.,13*,0.064*,7,9,8
O=C(NN=Cc1sc2ccccc2c1O)c1ccccc1,.,.,.,.,0.62,.,.,.
C=C1C[C@]23C[C@@]1(O)CCC2[C@@]12C=CC(O)[C@@](C)(C(=O)O1)C2C3C(=O)O (stereo partly specified),.,.,.,.,0.67,.,.,.
COC(=O)C(N)Cc1ccc(O)c(O)c1 (stereo unspecified),1,7,1,-1,0.68,.,.,.
CCC(=NNC(=O)c1nnn(-c2nonc2N)c1-c1cccs1)c1ccccc1,.,.,.,.,0.67,.,.,.
Oc1ccc(C=Nn2c(COc3ccccc3)n[nH]c2=S)cc1O,.,.,.,.,0.69,.,.,.
Cc1cc(SCC(=O)NN=Cc2ccc(O)cc2O)c(C)cc1Br,.,.,.,.,0.7,.,.,.
O=C(NC(=S)NNC(=O)c1cnccn1)c1ccc(Cl)cc1,-2,-2,-3,-1,0.55,.,.,.
COC(=O)C1(F)C(=O)NC(=O)NC1OC (stereo unspecified),.,.,.,23*,.,27*,16,47*
CN(Cc1ccccc1)C(=NO)c1cccc(Cl)c1,.,.,.,.,0.65,.,.,.
Fc1ccc(C=NNC(=S)NCCc2ccccc2)cc1F,.,.,.,.,0.71,.,.,.
FC(F)Sc1ccc(NC(=S)NC2CCCCC2)cc1,7,0,10,12*,0.64,4,6,5
CCOc1cc(C2Nc3cccc4cccc(c34)N2)ccc1O,-2,2,5,.,0.68,.,.,.
CC(C)(C)c1cc2nc3c(c(=O)n2[nH]1)CN(Cc1ccccc1)C3=O,2,.,1,12*,0.65,-1,0,-1
Cn1cc([N+](=O)[O-])c(C(=O)N/N=C/c2ccc([N+](=O)[O-])cc2)n1,1,-2,6,11*,.,-1,-1,0
Cc1ccc2c(Cl)c(C(=O)NN=Cc3cccn3C)sc2c1,.,.,.,.,0.72,.,.,.
Cc1cc(C=Nn2cnnc2)c(C)n1-c1cc(Cl)ccc1Cl,.,.,.,.,0.71,.,.,.
COc1ccccc1NC(=O)NNC(=O)c1ccc2ccccc2c1O,.,0,.,11*,0.68,9,10,8
